ST2 inh: inhibitors of human ST2 (IL1RL1) binding to IL-33 | Q01638 | AlphaLISA ST2-Fc/biotin-IL-33 interaction, 1 h | inhibition, % for hits at 17 µM | 2.3% of 78,000 active | AID 1259354; in the data active = inhibition above about 30%
Target sequence (Q01638 whole entry, looked up): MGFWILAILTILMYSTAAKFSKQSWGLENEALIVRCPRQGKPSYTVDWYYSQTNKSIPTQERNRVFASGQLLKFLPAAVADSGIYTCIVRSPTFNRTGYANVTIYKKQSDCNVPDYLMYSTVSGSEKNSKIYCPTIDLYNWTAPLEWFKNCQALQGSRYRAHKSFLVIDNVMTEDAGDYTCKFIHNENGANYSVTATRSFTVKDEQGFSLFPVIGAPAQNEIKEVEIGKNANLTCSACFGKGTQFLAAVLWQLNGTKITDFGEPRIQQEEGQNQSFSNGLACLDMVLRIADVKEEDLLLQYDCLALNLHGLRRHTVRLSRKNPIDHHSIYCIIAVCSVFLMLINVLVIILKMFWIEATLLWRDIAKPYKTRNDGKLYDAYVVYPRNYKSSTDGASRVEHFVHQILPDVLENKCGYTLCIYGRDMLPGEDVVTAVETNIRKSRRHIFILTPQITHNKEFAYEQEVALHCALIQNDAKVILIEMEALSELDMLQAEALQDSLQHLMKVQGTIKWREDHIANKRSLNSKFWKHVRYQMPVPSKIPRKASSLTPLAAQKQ
An asterisk follows results filed as active; ! = a repeat was not active. This is one part of a sample in which hits are shown more often than they occur.

Results for O=C(c1cc2ncccn2n1)N1CC[C@@H](c2ccc3c(c2)OCO3)[C@H](O)C1 ?
ST2 inh: inactive

How did CCc1nc2sc3c(N4CCOCC4)ncnc3c2c2c1CCCC2 do in these assays?
ST2 inh: inactive

What do the screens show for `CCC(=O)N1c2ccccc2-c2nnc(SC)nc2OC1c1ccccc1OC` (stereo not drawn)?
ST2 inh: inactive

What do the screens show for `NN(Cc1ccccc1)c1ccccc1`?
ST2 inh: 37.0%*

How did O=S1(=O)CC2N=C(Nc3ccc(F)c(F)c3)SC2C1 (stereo not drawn) do in these assays?
ST2 inh: inactive

What do the screens show for `COc1ccc2c(c1)N(C(=O)C(C)N1C(=O)c3ccccc3C1=O)C(C)(C)C=C2C` (stereo not drawn)?
ST2 inh: inactive

Results for COc1ccc(CN2CCN(Cc3cc(OC)c(OC)cc3OC)CC2)cc1 ?
ST2 inh: inactive

What do the screens show for `COc1cc(/C=C2/C(=O)NN(c3ccc(C)c(Cl)c3)C2=O)cc(OC)c1OC`?
ST2 inh: inactive

How did COC(=O)c1cccc(NC(=S)N[C@H]2CO[C@H]3[C@@H]2OC[C@H]3OCc2ccccc2)c1 do in these assays?
ST2 inh: inactive

Results for CNC(=O)CC(C)N(C)Cc1cccc(OC)c1O (stereo not drawn) ?
ST2 inh: inactive

Results for COC(=O)[C@]1(O)C[C@@H](O)[C@@H](O)[C@H](OC(=O)/C=C/c2ccc(O)c(O)c2)C1 ?
ST2 inh: inactive

Results for COCC(C)NCCn1[nH]c(=O)ccc1=O (stereo not drawn) ?
ST2 inh: inactive

Results for CCC(=O)Nc1cccc(C(=O)N2C[C@]3(C)C[C@H]2CC(C)(C)C3)c1 ?
ST2 inh: inactive

What do the screens show for `CSCC(=O)N[C@H]1CCN2C(=O)N(c3ccc(C(C)C)cc3)C(=O)[C@@H]2C1`?
ST2 inh: 52.0%*

How did CCOC(=O)c1c(C)oc2ccc(OC(C)C(=O)OCC)cc12 (stereo not drawn) do in these assays?
ST2 inh: inactive

Results for COC(=O)C1=C(N)OC2=C(C(=O)CC(c3ccccc3)C2)C1c1ccc(Cl)cc1Cl (stereo not drawn) ?
ST2 inh: inactive

What do the screens show for `O=c1oc(-c2cccs2)nc2sc3c(c12)CCC3`?
ST2 inh: inactive

Results for COc1ccc(CN2C(=S)N(c3ccc(Cl)cc3)[C@H]3[C@@H]2[C@H]2OC(=O)[C@@H]3C[C@H]2O)cc1 ?
ST2 inh: inactive

Results for CN1CCCN(Cc2coc3c(Cl)cc(Cl)cc3c2=O)CC1 ?
ST2 inh: inactive

How did CCOC(=O)c1sc(=NC(=O)c2cccc3ccccc23)n(C)c1C do in these assays?
ST2 inh: inactive

What do the screens show for `Cc1cc(N2CCCC2)nc(N2CCN(S(=O)(=O)c3ccc(Br)cc3)CC2)n1`?
ST2 inh: inactive

How did O=C(Nc1ccccc1I)c1cc([N+](=O)[O-])ccc1Cl do in these assays?
ST2 inh: inactive

How did COc1cc(-n2cnc(C(=O)O)c2)ccc1NC(C)=O do in these assays?
ST2 inh: inactive

How did CC1(c2ccccc2)CC(C)(C)N2C(=O)C(=O)c3cccc1c32 (stereo not drawn) do in these assays?
ST2 inh: 33.0%*

Results for CC1CC(=O)C2=C(C1)OC(N)=C(C#N)C2c1ccc(Cl)cc1Cl (stereo not drawn) ?
ST2 inh: inactive

What do the screens show for `O=C(c1ccc2nc3ccc(Cl)cc3c(=O)n2c1)N1CCN(c2ccccc2F)CC1`?
ST2 inh: inactive

What do the screens show for `CC1CCCN(C(=O)C2c3ccccc3C(=O)N(C)C2c2cccs2)C1` (stereo not drawn)?
ST2 inh: inactive

Results for CC(C)c1ccc(C2C(C#N)=C(N)OC3=C2C(=O)CC(C)(C)C3)cc1 (stereo not drawn) ?
ST2 inh: inactive

How did N#C/C(=C\c1cccs1)c1nc(-c2ccc(Cl)c(Cl)c2)cs1 do in these assays?
ST2 inh: inactive

How did N=c1c2c(-c3ccccc3)c(-c3ccccc3)n(Cc3ccco3)c2ncn1Cc1ccco1 do in these assays?
ST2 inh: 31.0%*

Results for COc1cc(OC)c(OC)cc1CN1CCN(Cc2cc(OC)c(OC)cc2[N+](=O)[O-])CC1 ?
ST2 inh: inactive

How did COC(=O)c1c(NC(=O)CSc2nccn2C)sc2c1CCC(C(C)(C)C)C2 (stereo not drawn) do in these assays?
ST2 inh: 35.0%*

What do the screens show for `COc1cc(C2C3=C(CC(C)(C)CC3=O)NC3=C2C(=O)CC(C)(C)C3)cc(Br)c1O`?
ST2 inh: inactive

How did NC1=NN(c2ccccc2)CC1 do in these assays?
ST2 inh: 40.0%*

How did COc1cccc(CNc2ccc3c(c2)ncn3C)c1OC do in these assays?
ST2 inh: inactive

How did O=C(Nc1ccccc1O)c1ccc([N+](=O)[O-])cc1 do in these assays?
ST2 inh: inactive

What do the screens show for `O=C(O)[C@H]1C[C@@H](O)CCN1Cc1ccc2cccc(Cl)c2n1`?
ST2 inh: inactive

Results for COCCCNC(=O)C1c2cc(OC)c(OC)cc2C(=O)N(C)C1c1ccc(OC)cc1 (stereo not drawn) ?
ST2 inh: inactive

How did CCCCOC(=O)c1ccc(NC(=O)c2cc3c(=O)n4ccccc4nc3n2C)cc1 do in these assays?
ST2 inh: inactive

Results for COc1ccc2nc(NC(=O)c3ccc(Cl)s3)sc2c1 ?
ST2 inh: inactive

What do the screens show for `COc1cc(Cl)ccc1S(=O)(=O)N1CCN(Cc2nc3cccnc3n2-c2ccc(C)cc2)CC1`?
ST2 inh: inactive

What do the screens show for `CC(=O)n1c2ccccc2c2c1c1ccccc1n2C`?
ST2 inh: inactive

What do the screens show for `COCCCn1c(=N)c(C(=O)NC2CCCC2)cc2c(=O)n3cccc(C)c3nc21`?
ST2 inh: inactive

Results for CC(C)c1nc(-c2ccc3ccccc3n2)n(-c2ccccn2)n1 ?
ST2 inh: inactive
